An excerpt weighted towards active compounds, which were near 0.9% of everything screened.
BioA inh-1: BioA (M. tuberculosis) enzyme inhibition. purified M. tuberculosis BioA enzyme, plate reader. AID 602481. 360,000 compounds, 0.096% hits. inhibition, % at 9.99 µM; in the data active = inhibition above about 40%
Rv3671c inh: inhibitors of M. tuberculosis serine protease Rv3671c. P9WHR9. inhibition, % at 5.96 µM. 320,000 compounds, 0.048% hits; in the data active = inhibition above about 38%;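 note: extracellular domain of Rv3671c used as enzyme; 0% = enzyme with DMSO and 100% = no enzyme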
Mtb UGM inh: Mtb UDP-galactopyranose mutase inhibition. inhibition, % at 10 µM. purified UGM, fluorescence polarization probe displacement. 320,000 compounds, 0.06% hits. AID 504406; in the data active = inhibition above about 10%, passing the limit was not always enough
TcdB inh: TcdB glycohydrolase inhibition | P18177 | 350,000 compounds, 0.24% hits | TcdB glycohydrolase enzymatic assay, plate reader | inhibition, % at 9.99 µM; in the data active = inhibition above about 10%
FadD28 FP inh: blocks FadD28 binding to the bisubstrate probe; inhibition, % at 12.5 µM; fluorescence polarization; 360,000 compounds, 0.22% hits; in the data active = inhibition above about 8.5%, passing the limit was not always enough
RecA splice inh: inhibitors of M. tuberculosis RecA intein splicing | cell-free RecA intein splicing, fluorescence | inhibition, % (test concentration not listed) | 290,000 compounds, 0.75% hits | AID 2221; in the data active = inhibition above about 30%;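 note: 0% = vehicle wells and 100% = reference inhibitor control wells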
Target sequence (P9WHJ3 whole entry, looked up, canonical isoform): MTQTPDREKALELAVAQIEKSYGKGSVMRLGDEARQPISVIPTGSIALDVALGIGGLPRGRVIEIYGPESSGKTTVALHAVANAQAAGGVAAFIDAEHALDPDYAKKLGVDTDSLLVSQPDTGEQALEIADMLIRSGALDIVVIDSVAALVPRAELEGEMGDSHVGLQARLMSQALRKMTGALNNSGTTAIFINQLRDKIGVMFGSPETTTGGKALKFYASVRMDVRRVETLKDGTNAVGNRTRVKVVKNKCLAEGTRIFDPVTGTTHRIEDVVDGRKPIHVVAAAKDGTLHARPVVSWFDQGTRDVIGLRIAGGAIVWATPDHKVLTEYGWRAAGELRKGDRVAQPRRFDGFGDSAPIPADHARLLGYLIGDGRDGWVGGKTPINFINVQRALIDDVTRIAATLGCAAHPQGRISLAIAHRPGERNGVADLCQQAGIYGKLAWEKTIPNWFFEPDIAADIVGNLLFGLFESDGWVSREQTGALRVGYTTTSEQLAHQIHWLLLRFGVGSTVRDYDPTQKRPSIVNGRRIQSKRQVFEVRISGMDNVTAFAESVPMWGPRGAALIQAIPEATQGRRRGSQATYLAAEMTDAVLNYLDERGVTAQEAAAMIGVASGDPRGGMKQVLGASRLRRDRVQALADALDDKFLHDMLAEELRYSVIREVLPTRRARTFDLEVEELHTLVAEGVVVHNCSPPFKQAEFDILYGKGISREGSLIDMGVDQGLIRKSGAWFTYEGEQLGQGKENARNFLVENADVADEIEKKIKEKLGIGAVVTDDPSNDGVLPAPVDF
BioA inh-2: Mtb BioA enzyme inhibition. shares compounds with BioA inh-1. purified BioA enzyme, plate reader, dose response. max activity, %. 310 tested, under 10 active;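 note: top concentration of the dilution series was 10 µM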
HepG2 tox 2: kills HepG2 cells; max activity, %; HepG2 cytotoxicity, plate reader; AID 651898; 310 tested, under 10 active; shares compounds with BioA inh-1
NIH3T3 tox 5: kills NIH3T3 cells. activity change, negative = cytotoxicity, % at 26 µM. AID 651900. 310 tested, under 10 active. shares compounds with BioA inh-1. NIH3T3 cytotoxicity, plate reader
Active calls of the source: *; i = inactive; ? = inconclusive; · = no result given; [ ] = another dose, or the depositor's remark. Unless noted, the rule behind the calls is not given here.

SMILES | BioA inh-1 | Rv3671c inh | Mtb UGM inh | TcdB inh | FadD28 FP inh | RecA splice inh | BioA inh-2 | HepG2 tox 2 | NIH3T3 tox 5
O=c1oc(-c2ccc([N+](=O)[O-])cc2)nc2ccccc12 | · | -0.9 | 0.3 | 5.2 | 1.2 | 3.4 | · | · | ·
COC(=O)C[C@@H]1CC[C@@H]2[C@H](COC[C@@H](O)CN2C(=O)Nc2cccc(F)c2)O1 | 46.1* | · | · | 0.1 | · | · | -7.0 | i | -1.5
COc1ccc(S(=O)(=O)Nc2ccc3c(c2)OC[C@@H](C)N(C)C[C@@H](C)[C@H](OC)CN(C)C3=O)cc1 | -15.6 | · | · | 0.1 | · | · | · | · | ·
COc1cccc(NC(=O)CCC2CCN(C(=O)c3ccc(C(C)=O)s3)CC2)c1 | 71.8* | 9.1 | 5.0 | 0.8 | -4.0 | -1.6 | 2.4 | -13.3 | -0.2
CCNC(=O)C[C@@H]1CC[C@@H]2[C@H](COC[C@@H](O)CN2C(=O)Nc2ccc3c(c2)OCO3)O1 | 3.3 | · | · | -1.4 | · | · | · | · | ·
O=C(Nc1ccc(F)cc1)Nc1ccc2c(c1)[C@H]1C[C@@H](CC(=O)N3CCOCC3)O[C@H](CO)[C@H]1O2 | -0.8 | · | · | -1.1 | · | · | · | · | ·
CC(=O)OCC(=O)[C@@]1(OC(C)=O)[C@@H](C)C[C@H]2[C@@H]3C[C@H](F)C4=CC(=O)C=C[C@]4(C)[C@@]3(F)[C@@H](O)C[C@@]21C | 51.0* | 3.9 | -0.5 | 1.0 | 0.2 | -8.6 | -5.0 | 15.7 | 6.3
Cc1ccc(CSCCNC(=O)c2ccc(C)cc2)cc1 | · | 4.7 | 0.9 | 0.5 | 1.9 | · | · | · | ·
CC(Nc1cccc2ccccc12)C(=O)N/N=C/c1ccc([N+](=O)[O-])cc1 (stereo not given) | -3.5 | 5.2 | 1.1 | · | -5.1 | 4.0 | · | · | ·
CO[C@H]1CN(C)C(=O)c2cc(NC(=O)NC3CCCC3)ccc2OC[C@H](C)N(CC2CC2)C[C@@H]1C | · | · | · | -0.5 | · | · | · | · | ·
O=C(c1cccc(F)c1)N1CC2(C1)[C@H](c1ccccc1)[C@@H](CO)N2C(=O)C1CCCC1 | · | · | · | -0.5 | · | · | · | · | ·
CC(=O)c1ccc(N2CCN(c3ncccn3)CC2)c([N+](=O)[O-])c1 | 66.8* | -13.0 | -2.3 | 1.7 | -2.7 | 6.2 | -1.9 | -9.1 | -1.3
CC(=O)c1ccc(C(=O)N2CCCC(Nc3ccc(C(C)C)cc3)C2)s1 (stereo not given) | 67.3* | 5.2 | 5.0 | 0.2 | -1.0 | 0.2 | -6.6 | -17.1 | 6.6
CCOC(=O)c1c(C)[n+](-c2ccc(C)cc2)c(CC)c2cc(OC)c(OC)cc12 | 77.2* | -4.3 | -1.7 | -0.6 | -0.8 | -2.3 | -8.5 | 12.5 | -2.5
CC(CNC(=O)CCCn1ncn2c(cc3occc32)c1=O)c1ccccc1 (stereo not given) | 67.0* | 0.0 | 0.6 | 0.9 | -3.5 | -0.2 | -9.5 | -12.9 | -5.2
O=C(Nc1ncc2c(n1)CC(c1ccco1)CC2=O)c1ccco1 (stereo not given) | 53.7* | -2.5 | -2.4 | -12.3 | -2.2 | -1.2 | 22.3 | 25.2 | 2.7
Cc1cc(C)n2nc(C(=O)Nc3cccnc3)nc2n1 | 65.4* | 0.2 | 1.9 | · | -2.6 | -5.7 | -7.3 | -11.8 | 3.3
N#C/C(=C\c1ccncc1)c1nc2ccccc2o1 | -2.5 | 1.8 | -0.5 | -0.6 | 0.2 | 28.2 | · | · | ·
CCCN1CCN(C(=O)C2CCN(c3nnc(C)c4c(C)n(-c5ccc(C)cc5)nc34)CC2)CC1 | 41.3* | -16.2 | 3.1 | -2.2 | -1.2 | 2.7 | -5.0 | 17.3 | -8.6
O=C(Nc1ccc2snnc2c1)N1CCN(c2ccccc2)CC1 | 74.6* | 1.4 | -0.8 | · | -1.5 | 0.9 | -8.1 | 15.5 | 0.7
Nc1cc(C(=O)O)ccc1Nc1ccccc1 | 75.0* | -19.1 | 0.5 | · | 3.5 | 4.0 | -9.4 | -6.8 | -6.3
O=C(Cc1ccccc1)N1CC[C@@H]2[C@H]1c1cc(Br)ccc1N[C@@H]2CO | 86.2* | · | · | -0.8 | · | · | 6.6 | i | -7.8
COC(=O)c1c(C(=O)OC)c(-c2cccc(F)c2)n2c1CS(=O)C2 (stereo not given) | 98.0* | -6.3 | -1.4 | -1.2 | -1.8 | 3.9 | -5.7 | -10.8 | 8.2
COc1cccc(S(=O)(=O)N[C@@H]2C=C[C@@H](CC(=O)NC3CCC3)O[C@H]2CO)c1 | 1.5 | · | · | 0.7 | · | · | · | · | ·
O=C(COc1ccc2ccc(=O)oc2c1)N1CCN(c2ccc(F)cc2)CC1 | 54.9* | 4.1 | -2.1 | 0.8 | -2.8 | 2.7 | -10.5 | -11.6 | -7.8
SMILES | BioA inh-1 | Rv3671c inh | Mtb UGM inh | TcdB inh | FadD28 FP inh | RecA splice inh | BioA inh-2 | HepG2 tox 2 | NIH3T3 tox 5
CC(=O)c1c(C)[nH]c(C(=O)Nc2cccnc2)c1C | 58.0* | 7.7 | 0.3 | · | -2.2 | -1.1 | -4.9 | -11.5 | 2.7
C[C@H](CO)N1C[C@H](C)[C@@H](CN(C)S(=O)(=O)c2ccccc2)Oc2ccc(NS(=O)(=O)c3ccc(F)cc3)cc2CC1=O | -0.4 | · | · | 0.5 | · | · | · | · | ·
COc1ccc(-c2ccc3c(c2)C2CC3CCN2)cc1 (stereo not given) | 85.8* | · | · | 2.6 | -2.0 | · | -9.3 | -15.7 | -7.8
O=c1[nH]c(N2CCN(Cc3ccc4c(c3)OCO4)CC2)nc2c1CCC2 | 76.0* | 1.4 | -0.3 | · | -0.4 | · | -9.9 | -12.3 | -6.7
Cc1nc(-c2cccnc2)sc1C(=O)Nc1cccc(C(F)(F)F)c1 | 50.5* | -25.5 | 1.0 | · | -6.4 | 0.8 | -9.1 | ? | -2.2
COc1ccccc1S(=O)(=O)N1CC[C@@H]2[C@H](CO)Nc3ccc(-c4cccc(C#N)c4)cc3[C@@H]21 | 48.2* | · | · | · | · | · | 19.8 | i | 0.9
CN1C[C@H](O)COC[C@@H]2O[C@@H](CC(=O)NC3CCC3)CC[C@H]21 | -0.6 | · | · | -0.8 | · | · | · | · | ·
C[C@@H]1CN([C@H](C)CO)C(=O)c2cccc(N(C)C)c2O[C@@H]1CN(C)C(=O)Nc1cccc2ccccc12 | -1.5 | · | · | 0.1 | · | · | · | · | ·
COc1ccc(C(=O)C2CCCN(C(=O)c3ccc(C(C)=O)s3)C2)c(C)c1 (stereo not given) | 64.0* | · | · | 0.3 | 2.5 | -4.0 | -9.7 | -6.9 | -7.7
C[C@@H]1CCCCO[C@@H](CN(C)CC2CC2)[C@H](C)CN([C@H](C)CO)C(=O)c2cc(NC(=O)CCC(F)(F)F)ccc2O1 | · | · | · | 0.9 | · | · | · | · | ·
CC(Oc1cc2oc(=O)c3c(c2cc1Cl)CCCC3)C(=O)NCc1cccnc1 (stereo not given) | 9.2 | 2.8 | 2.1 | 0.5 | -2.8 | -1.5 | · | · | ·
COc1ccc(NC(=O)N2CC3(C2)CN(CC2CC2)[C@@H](CO)c2c3c3ccc(OC)cc3n2C)cc1 | · | · | · | 1.9 | · | · | · | · | ·
Cc1ccc(NCc2nnc(SCC(=O)N3CCc4ccccc43)n2C)cc1 | 46.7* | 0.2 | -0.5 | · | 0.4 | -1.2 | -9.0 | 12.4 | -9.5
C/C=C1\NC(=O)[C@H](C)NC(=O)[C@@H](NC(=O)[C@H](Cc2ccc(O)cc2)NC(=O)[C@@H](NC(=O)/C(C)=C/C)C(C)C)[C@@H](C)OC(=O)[C@H](CCCc2ccc(O)cc2)NC(=O)[C@@H](CCC(=O)OC)NC1=O | -2.3 | · | · | 2.0 | -3.4 | · | · | · | ·

Source: PubChem (several laboratories)
